High-throughput results as filed in PubChem.
Only some compounds are listed: those with a hit (about 1.1% of all), similar ones and a draw of the others.
COUP-TFII inh: NR2F2 (human) inhibition, primary screen; inhibition, % at 8.6 µM; AID 686940; HEK293T NGFI-A luciferase reporter, luminescence; 0.7% of 370,000 active;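 active = inhibition above a per-plate cutoff, mean inhibition of test wells between control levels plus 3 SD, cut at about 38% in these data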;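 also: cells cotransfected with COUP-TFII expression vector driving the NGFI-A reporter; 0% = median of COUP-TF2 test wells and 100% = reporter-only cells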
NCOA1 inh: inhibitors of human steroid receptor coactivator 1 (SRC1); HEK293 GAL4-SRC1 luciferase reporter, luminescence; Q15788; inhibition, % at 3.6 µM; 0.12% of 360,000 active;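 active = inhibition above the campaign mean plus 3 SD, with each screening campaign given its own cutoff, cut at about 60% in these data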;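 also: 0% = DMSO treated cells and 100% = gossypol at 36 µM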
NCOA3 inh: inhibitors of human steroid receptor coactivator 3 (SRC3). inhibition, % at 3.6 µM. HEK293 GAL4-SRC3 luciferase reporter, luminescence. 0.17% of 360,000 active. Q9Y6Q9;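 active = inhibition above a per-campaign cutoff, the mean of all compounds plus 3 SD, cut at about 60% in these data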;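 also: 0% = DMSO-treated cells and 100% = gossypol-treated cells at 36 µM; higher means less SRC3-driven luciferase light from the GAL4 reporter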
SRC2 inh: human SRC2 (NCOA2) inhibition | AID 651957 | HEK293 GAL4-SRC2 luciferase reporter, luminescence | 0.17% of 370,000 active | inhibition, % at 9 µM;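 active = inhibition above the mean inhibition of all tested compounds plus 3 SD, set per campaign, cut at about 52% in these data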;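 also: 0% = DMSO treated cells and 100% = cells given Gossypol at 36 µM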
NR5A2 inv ag: inverse agonists of human LRH-1 (NR5A2); inhibition, % at 3.6 µM; O00482; HEK293T StAR-luciferase reporter, LRH-1 transfected, 24 h; 0.13% of 360,000 active;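 active = inhibition above the mean inhibition of all tested compounds plus 3 SD, cut at about 73% in these data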;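 also: 0% = DMSO wells and 100% = reporter-only cells lacking LRH-1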
GalR3 antagonist: human GalR3 antagonism; HEK293 GalR3-CNG cAMP membrane potential fluorescence; galR3 body fused to GalR1 C-terminus; 0.44% of 360,000 active; O60755; inhibition, % at 3 µM;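 active = inhibition above the screen-wide average plus 3 SD, cut at about 13% in these data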;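 also: forskolin and galanin both at EC90 stimulate the cells; cAMP rise reported by CNG channel membrane potential dye signal; 0% = forskolin plus galanin with DMSO and 100% = forskolin alone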
VP16 Luc counter: counter-screen for COUP-TFII antagonists: inhibitors of VP16 | shares compounds with COUP-TFII inh | HEK293 Gal4-VP16 luciferase reporter, luminescence | inhibition, % at 8.5 µM | 25% of 2,500 active | AID 687007; in the data active = inhibition above about 13%
NR2F2 inh conf: confirmation of human COUP-TFII (NR2F2) inhibitors; HEK293 NGFI-A luciferase reporter, luminescence; 45% of 2,500 active; shares compounds with COUP-TFII inh; inhibition, % at 8.5 µM;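 active = mean inhibition over three repeats above a set limit taken from the earlier primary screen, cut at about 38% in these data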;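 also: 100% = cells given the luciferase reporter alone without the COUP-TF2 vector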
Numbers without * were called inactive; nt = no result given.

SMILES	COUP-TFII inh	NCOA1 inh	NCOA3 inh	SRC2 inh	NR5A2 inv ag	GalR3 antagonist	VP16 Luc counter	NR2F2 inh conf
CCN(CC)c1ccc(/C=C2\SC(N)=NC2=O)cc1	-12	-56	-16	-21	-14	-10	nt	nt
COc1ccc(/C(=C\Nc2ccc(C)c(C)c2)C(C)=O)cc1OC	-3	4	-1	12	-7	-6	nt	nt
CCCCC(=O)c1ccc(O)cc1O	103*	-28	9	-23	-7	2	-10	4
CSc1ccccc1NC(=O)c1cccs1	-13	12	-16	-15	5	8	nt	nt
COc1ccc(CNC(=O)NCCc2c[nH]c3ccccc23)cc1	-2	-2	2	0	7	-10	nt	nt
CN(C)c1ccc(CCc2ccc(N)cc2)cc1	59*	-4	15	45	10	-6	40*	19
COc1cc(-c2cnc3c(NC(C)=O)cc(-c4ccc(N5CCN(C)CC5)cc4)cn23)cc(OC)c1OC	41*	27	14	13	-18	-7	-15	9
CC(C)c1ccc(-n2c(-c3ccccc3)c[n+]3c2CCc2ccccc2-3)cc1	89*	50	77*	40	81*	-2	28*	87*
CN(C)c1ccc(C(=O)OCC(=O)NC2CCCCC2)cc1	-3	1	9	-28	7	-2	nt	nt
O=C(CN1CC(=O)Oc2ccccc21)OCC(=O)c1cccc(Br)c1	nt	-13	-3	nt	4	nt	nt	nt
COc1ccc(-c2noc(CCCC(=O)Nc3ccc(C(N)=O)cc3)n2)cc1	55*	15	22	65*	5	-1	39*	13
Cc1ccc(NC(=O)Cc2n[nH]c(=O)c3ccccc23)cc1S(=O)(=O)N1CCCCCC1	38*	-3	-7	23	-6	-4	-2	17
Cc1ccc(C)n1-c1ccc(C(=O)N2CCC(C(N)=O)CC2)cc1	6	-28	9	-1	-6	-1	nt	nt
CCOc1cc(/C=C2\COc3ccccc3C2=O)cc(Br)c1OCC(=O)N(C)C	38*	35	42	57*	25	-4	4	28
O=C(Nc1ccc2c(c1)C(=O)OC2)c1ccc(C(F)(F)F)cc1	12	-19	-12	-15	5	-9	nt	nt
O=C(CSc1cc(Cl)ccc1Cl)NCC1CCCO1 (stereo not drawn)	-10	13	15	10	5	-6	nt	nt
[2H]C(CCOS(N)(=O)=O)c1ccc(C(C)(C)C)cc1 (stereo not drawn)	43*	6	8	45	16	-3	22*	19
COc1cccc(-c2nc(-c3ccccc3)no2)c1	-64	-117	-132	-59	-84	-4	nt	nt
COc1ccc(CNn2c(-c3cccs3)nc3ccccc3c2=O)cc1OC	38*	4	-8	35	6	-4	-9	6
COc1ccc(Cl)c(OC)c1C(=O)NC(=O)Nc1nc(C)nc(C)n1	3	9	11	7	-4	3	nt	nt
CC1(C)N=C(N)N=C(N)N1c1ccc(CCCCc2ccccc2)cc1	70*	38	46	51	80*	101*	28*	62*
Cc1cccc(C)c1OCc1cc(C(=O)N(Cc2c(C)nn(C)c2C)C2CC2)no1	51*	19	23	10	12	-10	0	32
Cc1ccc(C#CC[N+]2(CC#Cc3ccc(C)cc3)CCCCC2)cc1	45*	35	26	24	59	-3	13*	36
CCNC(=O)CSc1nc2cc(S(=O)(=O)Nc3ccc(OC)cc3)ccc2o1	6	-12	0	6	16	0	nt	nt
Nc1ccc2nc(SCC(=O)N3CCOCC3)sc2c1	-17	-14	-6	-66	-10	0	nt	nt
SMILES	COUP-TFII inh	NCOA1 inh	NCOA3 inh	SRC2 inh	NR5A2 inv ag	GalR3 antagonist	VP16 Luc counter	NR2F2 inh conf
Cc1cc(NC(=O)CCC(=O)N(c2ccccc2)C(C(=O)NC2CCCC2)c2ccccc2C)no1 (stereo not drawn)	10	11	7	-13	-14	-3	nt	nt
N#Cc1c(NC(=O)CSc2ncn[nH]2)sc2c1CCCCC2	88*	36	49	84*	53	-7	81*	79*
COc1ccc(/C=C2\SC(=S)N(CCCC(=O)N3CCCCC3CCO)C2=O)cc1 (stereo not drawn)	54*	24	34	77*	27	-7	42*	30
CCNC(=O)N1CCN(C(=O)NCC)CC1	-4	2	12	-15	7	-2	nt	nt
COc1ccc(C(=O)c2c(-c3ccc(OC)cc3)oc3ccccc23)cc1	-2	0	-23	11	1	3	nt	nt
CN(C)c1ccc(Cc2ccc(N(C)C)cc2)cc1	0	-22	5	-2	18	-2	nt	nt
CC(=O)CSc1ccc(-c2nc3cc(C)c(C)cc3[nH]2)cn1	54*	21	46	63*	0	-5	2	29
C[n+]1c2n(c3ccccc31)N=C(c1ccc(Cl)cc1)CS2	54*	25	30	17	34	-4	6	36
Cc1ccc(NCC(=O)Nc2cccc(S(=O)(=O)N(C)C)c2)cc1S(=O)(=O)N1CCCCCC1	49*	21	26	14	23	-1	12	32
COc1ccc(-n2c(-c3ccc(Br)cc3)c[n+]3c2CCc2ccccc2-3)cc1	38*	5	47	17	65	-6	21*	31
C=C1C(=O)[C@]23C[C@H]1CC[C@H]2[C@]1(C)CCC[C@@](C)(C(=O)OC)[C@H]1C[C@@H]3O	94*	nt	nt	84*	nt	nt	71*	60*
Cc1ccc(OCCN2CCN(C(=O)CCC(=O)Nc3nnc(CC(C)C)s3)CC2)cc1	56*	32	24	8	25	-4	4	33
CCC(=NC(C)c1ccccc1)c1c(O)n(C)c(=O)n(C)c1=O (stereo not drawn)	56*	13	27	22	19	-4	-1	29
O=C(COc1ccc(C(=O)c2ccc(F)cc2)cc1)Nc1cccc(S(=O)(=O)N2CCOCC2)c1	48*	9	-5	13	-1	-6	-8	33
CCOc1ccc(NC(=O)CSc2nnc(-c3n[nH]c4c3CCC4)n2N)cc1	-9	nt	nt	-20	nt	nt	nt	nt
COc1ccc(-n2c(SCc3cccnc3)nc3c(c2=O)SCC3)cc1OC	12	7	4	0	-9	-6	nt	nt
CNC(=S)N(Cc1cc2cc(C)cc(C)c2[nH]c1=O)C1CCCC1	-2	6	3	2	8	-9	nt	nt
COc1ccc(-c2csc(NC(=O)Cc3ccccc3F)n2)cc1OC	49*	9	0	-6	6	11	-14	2
